According to the antibiotic and cytotoxicity screens of Wong et al. (2023):
The whole screen tested about 39,000 compounds, of which about 1,500 (3.8%) were called active. The entries come from a sample that favours actives as a whole.

Each compound was assayed on HSkMC (human skeletal muscle cells) (assay: cytotoxicity call (relative viability < 0.9)). Conditions: 10 µM.

Structure (SMILES) | cytotoxicity call
C[C@@H]1CN([C@@H](C)CO)C(=O)c2cc(NC(=O)Nc3ccc4c(c3)OCO4)ccc2O[C@@H](C)CCCCO[C@H]1CN(C)C(=O)c1ccccc1 | inactive
COc1ccc(CC2c3cc(OC)c(OC)cc3CC[N+]2(C)CCC(=O)OCCCCCOC(=O)CC[N+]2(C)CCc3cc(OC)c(OC)cc3C2Cc2ccc(OC)c(OC)c2)cc1OC.O=S(=O)([O-])c1ccccc1.O=S(=O)([O-])c1ccccc1 (centres undefined) | inactive
C[C@@H]1CN([C@@H](C)CO)C(=O)Cc2cc(NS(=O)(=O)c3ccc(Cl)cc3)ccc2O[C@H]1CN(C)C(=O)Nc1ccc(C(F)(F)F)cc1 | inactive
C[C@H]1CCCCO[C@H](CN(C)Cc2ccc(Cl)c(Cl)c2)[C@@H](C)CN([C@@H](C)CO)C(=O)c2cc(NC(=O)Nc3ccccc3)ccc2O1 | inactive
CC(=O)OCC(=O)C12OC3(CCCC3)OC1CC1C3CCC4=CC(=O)C=CC4(C)C3(F)C(O)CC12C (centres undefined) | inactive
CO[C@H]1CN(C)C(=O)c2cc(NC(=O)Nc3ccccc3F)ccc2OC[C@H](C)N(Cc2ccccc2C(=O)O)C[C@H]1C | inactive
O=S(=O)(N1CCOCC1)N1CCCN(S(=O)(=O)N2CCOCC2)CC1 | inactive
C[C@@H]1CN([C@@H](C)CO)C(=O)c2cccc(NC(=O)Nc3cccc4ccccc34)c2O[C@@H]1CN(C)S(=O)(=O)c1ccc(Cl)cc1 | inactive
CN1C(=O)c2cc(NC(=O)c3ccc(F)c(F)c3)ccc2OC[C@@H]2O[C@H](CC(=O)N3CCOCC3)CC[C@@H]21 | inactive
COc1ccc2c3c([nH]c2c1)[C@@H](CO)N(C[C@]13CCN(CC1)CC1CCCC1)C(=O)Nc1cccc(c1)F | inactive
C[C@@H]1CN([C@@H](C)CO)C(=O)c2cc(NS(=O)(=O)c3ccc(F)cc3)ccc2O[C@H]1CN(C)Cc1ccc(Oc2ccccc2)cc1 | inactive
C[C@H](CO)N1C[C@H](C)[C@H](CN(C)C(=O)Nc2cccc3ccccc23)OCCCC[C@H](C)Oc2ccc(NC(=O)Nc3ccc(C(F)(F)F)cc3)cc2C1=O | inactive
CO[C@@H]1[C@@H](O[C@@H]2O[C@H](C)[C@@H](O[C@H]3C[C@@](C)(O)[C@@H](OC(=O)CC(C)C)[C@H](C)O3)[C@H](N(C)C)[C@H]2O)[C@@H](CC=O)C[C@@H](C)[C@@H](O)/C=C\C=C/C[C@@H](C)OC(=O)C[C@H]1OC(C)=O | inactive
COc1cc(N2CCC(O)CC2)ccc1Nc1cc(Nc2ccccc2S(=O)(=O)C(C)C)c2cc[nH]c2n1 | inactive
CC(C)(C)CC(C)(C)c1ccc(O)c(Cc2ccc(Cl)cc2Cl)c1 | active
C[C@H]1O[C@@H](O[C@H]2[C@@H](O)C[C@H](O[C@H]3[C@@H](O)C[C@H](O[C@H]4CC[C@@]5(C)[C@H](CC[C@@H]6[C@@H]5CC[C@]5(C)[C@@H](C7=CC(=O)OC7)CC[C@]65O)C4)O[C@@H]3C)O[C@@H]2C)C[C@H](O)[C@@H]1O | active
O=C(CCCCCNC(=O)OCc1ccc(CN(C(=O)Nc2ccccc2)[C@@H](Cc2ccccc2)Cn2cc(-c3ccccn3)nn2)cc1)NO | inactive
CCCCCCCCCCCCCCCCOCCCOP(=O)(O)CO[C@H](CO)Cn1ccc(N)nc1=O | inactive
C[C@@H]1CCCCO[C@@H](CN(C)C(=O)c2ccccc2)[C@@H](C)CN([C@H](C)CO)C(=O)c2cc(NC(=O)Nc3ccc(F)cc3)ccc2O1 | inactive
O=C(CN1CCOCC1)N[C@H]1CC[C@H](CCNC(=O)C2CCCCC2)O[C@H]1CO | inactive
CON=C1CC2(CC3CC(CC=C(C)CC(C)C=CC=C4COC5C(O)C(C)=CC(C(=O)O3)C45O)O2)OC(C(C)=CC(C)C)C1C (centres undefined) | active
Cc1ccc(S(=O)(=O)Nc2ccc3c(c2)C(=O)N([C@H](C)CO)C[C@H](C)[C@@H](CN(C)S(C)(=O)=O)O3)cc1 | inactive
Cc1ccc(S(=O)(=O)Nc2ccc3c(c2)C(=O)N([C@H](C)CO)C[C@H](C)[C@@H](CN(C)Cc2ccc(Cl)c(Cl)c2)OCCCC[C@H](C)O3)cc1 | inactive

Structure (SMILES) | cytotoxicity call
C=CCNC1=C2C[C@@H](C)C[C@H](OC)[C@H](O)[C@@H](C)/C=C(\C)[C@H](OC(N)=O)[C@@H](OC)/C=C\C=C(/C)C(=O)NC(=CC1=O)C2=O | active
C/C=C(/C)C(=O)O[C@H]1[C@@H](OC(C)=O)[C@@]2(CO)[C@@H](O)C[C@@]3(C)C(=CC[C@H]4[C@@]5(C)CC[C@@H](O[C@H]6O[C@H](C(=O)O)[C@@H](O[C@H]7O[C@@H](CO)[C@@H](O)[C@@H](O)[C@@H]7O)[C@@H](O)[C@@H]6O[C@H]6O[C@@H](CO)[C@@H](O)[C@@H](O)[C@@H]6O)[C@@](C)(CO)[C@@H]5CC[C@]43C)[C@@H]2CC1(C)C | active
COc1ccc(S(=O)(=O)N2C[C@H](O)COC[C@@H]3O[C@@H](CC(=O)NCCCN(C)C)CC[C@H]32)cc1 | inactive
CCOC(=O)Cn1cccc2oc(=O)nc1-2 | inactive
C=CC1=C(C)c2cc3[nH]c(cc4nc(cc5[nH]c(cc1n2)c(C)c5CCC(=O)O)C(CCC(=O)O)=C4C)c(C)c3C=C | inactive
COc1ccc2c3c([nH]c2c1)[C@@H](CO)N(C[C@]13CCN(CC1)Cc1ccc(cc1)F)C(=O)Nc1ccc(cc1)F | active
C[C@H](CO)N1C[C@H](C)[C@@H](CN(C)Cc2ccc(Oc3ccccc3)cc2)Oc2c(NC(=O)Nc3ccccc3)cccc2C1=O | active
C=CCNC(=O)CSc1nc(=O)cc(N)[nH]1 | inactive
Nc1ccc(S(N)(=O)=O)cn1 | inactive
C[C@@H]1CN([C@@H](C)CO)C(=O)c2cc(NC(=O)Nc3ccc4c(c3)OCO4)ccc2O[C@H]1CN(C)Cc1ccc(C(F)(F)F)cc1 | active
C[C@@H]1CN([C@@H](C)CO)C(=O)c2cccc(NS(C)(=O)=O)c2O[C@@H]1CN(C)S(=O)(=O)c1cn(C)cn1 | inactive
Cn1c(=O)c2c(ncn2CC(O)CO)n(C)c1=O (centres undefined) | inactive
C[C@H]1CN([C@@H](C)CO)C(=O)c2cc(NC(=O)Nc3ccc(F)cc3)ccc2O[C@H]1CN(C)Cc1ccc(Oc2ccccc2)cc1 | inactive
C[C@H]1CN([C@@H](C)CO)C(=O)Cc2cc(NS(=O)(=O)c3cccs3)ccc2O[C@H]1CN(C)S(=O)(=O)c1cccs1 | inactive
C=C(C)C1CCC2(C)CCC3(C)C(CCC4C5(C)CCC(O)C(C)(C)C5CCC43C)C12 (centres undefined) | inactive
Cc1ccc(S(=O)(=O)Nc2ccc3c(c2)CC(=O)N([C@H](C)CO)C[C@H](C)[C@@H](CN(C)Cc2ccc(-c4ccccc4)cc2)O3)cc1 | inactive
O=[N+]([O-])c1ccc(Oc2ccc(-c3ccccc3)cc2)cc1 | inactive
C[C@H](CO)N1C[C@H](C)[C@@H](CN(C)Cc2ccc(Oc3ccccc3)cc2)Oc2ccc(NS(=O)(=O)c3ccccc3)cc2C1=O | inactive
C[C@@H]1CN([C@H](C)CO)C(=O)c2cccc(NC(=O)c3ccc(-c4nccs4)cc3)c2O[C@@H]1CN(C)C(=O)NC1CCCCC1 | inactive
CCCC[P+](CCCC)(CCCC)Cc1ccc(NC(=O)[C@H](Cc2ccc3ccccc3c2)N/C(=N/C2CCCCC2)NC2CCCCC2)cc1 | inactive
C/C(=C\CC[C@@H](C)[C@H]1C[C@@H](O)[C@@]2(C)[C@H]3CC[C@H]4C(C)(C)[C@@H](O[C@@H]5O[C@@H](CO[C@H]6OC[C@@H](O)[C@@H](O)[C@@H]6O)[C@@H](O)[C@@H](O)[C@@H]5O)CC[C@@]45C[C@@]35C[C@@H](O)[C@]12C)C(=O)O[C@H]1O[C@@H](CO)[C@@H](O)[C@@H](O)[C@@H]1O | inactive
C=CCNC(=O)[C@H]1[C@@H]2C(=O)O[C@@H](c3ccccc3)[C@@H](c3ccccc3)N2[C@@H](c2ccc(OCCO)cc2)[C@]12C(=O)Nc1ccc(C#CC3=CCCCC3)cc12 | inactive
C[C@@H]1CN([C@H](C)CO)C(=O)c2cc(NS(=O)(=O)c3ccccc3)ccc2O[C@@H]1CN(C)S(C)(=O)=O | inactive

Structure (SMILES) | cytotoxicity call
CN(C)c1nc(SCCO)nc(N(C)C)n1 | inactive
C[C@@H]1CN([C@@H](C)CO)C(=O)Cc2cc(NC(=O)CCC(F)(F)F)ccc2O[C@H]1CN(C)Cc1ccc(Cl)c(Cl)c1 | active
C[C@H]1CN([C@@H](C)CO)C(=O)c2c(c3ccccc3n2C)-c2ccccc2CO[C@H]1CN(C)C(=O)Nc1ccccc1C(F)(F)F | inactive
C=CCC[C@@H](Cc1ccc(F)cc1)C(=O)OC[C@H](Cc1c[nH]c2ccccc12)NC(=O)[C@@H](CC=C)CC(=O)N[C@@H](CO)Cc1ccccc1 | inactive
CCN1C(=O)CN(CC(=O)O)C1=O | inactive
COC(=O)C12CC3(C(=O)OC)CC(C(=O)OC)(CC(C(=O)OC)(C1)C3=O)C2=O | inactive
C[C@@H]1CCCCO[C@H](CN(C)CC2CCCCC2)[C@H](C)CN([C@H](C)CO)C(=O)c2cc(NC(=O)CCC(F)(F)F)ccc2O1 | inactive
C[C@@H]1CCCCO[C@H](CN(C)Cc2ccc(Cl)c(Cl)c2)[C@@H](C)CN([C@@H](C)CO)C(=O)c2cc(NS(=O)(=O)c3ccc(F)cc3)ccc2O1 | active
COc1cccc(S(=O)(=O)Nc2ccc3c(c2)[C@@H]2C[C@H](CC(=O)NCc4cccc(F)c4)O[C@@H](CO)[C@@H]2O3)c1 | inactive
COc1cc([C@@H]2c3cc4c(cc3[C@@H](O[C@@H]3O[C@@H]5CO[C@@H](C)O[C@H]5[C@H](O)[C@H]3O)[C@H]3COC(=O)[C@H]23)OCO4)cc(OC)c1O | active
Cc1noc(C)c1NC(=O)N(C)C[C@H]1Oc2c(NC(=O)c3cnccn3)cccc2C(=O)N([C@@H](C)CO)C[C@@H]1C | inactive
C[C@@H]1CCCCO[C@H](CN(C)C(=O)CCC(F)(F)F)[C@H](C)CN([C@@H](C)CO)C(=O)c2cc(NS(=O)(=O)c3cccs3)ccc2O1 | inactive
COc1cccc(-c2cnc3c(c2)C(=O)N([C@H](C)CO)C[C@H](C)[C@H](CN(C)S(=O)(=O)c2cccs2)O3)c1 | inactive
COc1ccc(NC(=O)Nc2ccc3c(c2)C(=O)N([C@H](C)CO)C[C@H](C)[C@H](CN(C)Cc2ccc(Cl)c(Cl)c2)O3)cc1 | inactive
O=C1c2c(O)cccc2C(C2OC(CO)C(O)C(O)C2O)c2cc(CO)cc(O)c21 (centres undefined) | inactive
C[C@H](CO)N1C[C@H](C)[C@@H](CN(C)C(=O)Nc2cccc3ccccc23)Oc2ccc(NC(=O)Nc3cccc4ccccc34)cc2CC1=O | active
COc1ccccc1C#Cc1ccc2c(c1)O[C@@H](CN(C)Cc1cncnc1)[C@@H](C)CN([C@@H](C)CO)S2(=O)=O | inactive
C=CCNC(=O)[C@@H]1[C@H]2C(=O)O[C@H](c3ccccc3)[C@H](c3ccccc3)N2[C@H](c2ccccc2OCCO)[C@@]12C(=O)Nc1ccc(C#Cc3ccc(OC)cc3)cc12 | inactive
C=C1C(=O)OC2CC3(C)CCCC(C)C3=CC12 (centres undefined) | active
CO[C@H]1/C=C\C=C(/C)C(=O)NC2=CC(=O)C(NCCN(C)C)=C(C[C@@H](C)C[C@H](OC)[C@H](O)[C@@H](C)/C=C(\C)[C@@H]1OC(N)=O)C2=O | active
Cc1coc(C)c1C(=O)O[C@@H]1O[C@@H](C)[C@H](O)[C@@H](O)[C@H]1O | active
COc1ccc(S(=O)(=O)Nc2ccc3c(c2)CC(=O)N([C@@H](C)CO)C[C@@H](C)[C@H](CN(C)C(=O)NC(C)C)O3)cc1 | inactive
C[C@@H]1CCCCO[C@H](CN(C)CC2CC2)[C@H](C)CN([C@H](C)CO)C(=O)c2cc(NC(=O)Nc3ccc(C(F)(F)F)cc3)ccc2O1 | active
